# Calls of active or inactive are those of the source. Rule for the calls: active = hit-call score of the fitted dose curve at least 0.9, where 1 is the maximum; inactive = score below 0.9.
# What was measured:
# Settings in all cases: mRNA level, 48 h; actives raise or lower the signal
# [1] = read-out: Apolipoprotein A-V (APOA5) gene, APOA5 (gene 116519); assay: LTEA_HepaRG_APOA5: Life Technologies and Expression Analysis (LTEA) Assay for Apolipoprotein A-V (APOA5) gene using HepaRG (AID 2283474)
# How it was run: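 Differentiated human HepaRG cells were exposed in duplicate for 48 h to eight half-log concentrations from 100 uM in 0.5% DMSO. APOA5 mRNA was quantified by TaqMan qRT-PCR, normalized to ACTB, GAPDH and POLR2A, and fitted bidirectionally against DMSO.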
# [2] = read-out: Apoptosis regulator Bcl-2 (Homo sapiens) (UniProt P10415); assay: LTEA_HepaRG_BCL2: Life Technologies and Expression Analysis (LTEA) Assay for Bcl-2 gene using HepaRG (AID 2283475)
# How it was run: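 qRT-PCR read-out (Fluidigm TaqMan) of BCL2 transcript, normalised to three housekeeping genes, after 48 h chemical exposure of HepaRG cells; 8-point half-log series, top 100 uM, 0.5% DMSO vehicle. Gain or loss of signal fitted relative to DMSO baseline.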
# [3] = read-out: Bcl-2 (BID) gene, BID (gene 637); assay: LTEA_HepaRG_BID: Life Technologies and Expression Analysis (LTEA) Assay for Bcl-2 (BID) gene using HepaRG (AID 2283476)
# How it was run: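 HepaRG, 48 h exposure, 8-pt half-log series, top 100 uM, 0.5% DMSO vehicle, duplicates. Readout: BID mRNA by TaqMan qRT-PCR; housekeeping-normalized; bidirectional curve fit vs DMSO baseline.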
# Caspase-3 (Homo sapiens) = Caspase-3 (Homo sapiens) (UniProt P42574); assay: LTEA_HepaRG_CASP3: Life Technologies and Expression Analysis (LTEA) Assay for cysteine-aspartic acid protease (CASP3) using HepaRG (AID 2283477)
# Caspase-3 (Homo sapiens), sequence (P42574 whole entry, looked up): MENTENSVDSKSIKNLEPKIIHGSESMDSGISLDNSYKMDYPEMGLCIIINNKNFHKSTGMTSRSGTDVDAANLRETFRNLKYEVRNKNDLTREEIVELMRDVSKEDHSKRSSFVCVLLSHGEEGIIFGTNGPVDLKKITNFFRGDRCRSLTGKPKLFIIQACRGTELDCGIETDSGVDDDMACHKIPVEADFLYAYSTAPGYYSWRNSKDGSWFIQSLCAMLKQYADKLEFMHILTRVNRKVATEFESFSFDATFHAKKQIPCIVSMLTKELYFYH
# How it was run: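 Differentiated human HepaRG cells in serum-free induction medium were exposed 48 h to 8-point half-log concentrations from 100 uM (0.5% DMSO vehicle). CASP3 mRNA was measured by qRT-PCR, normalised to ACTB, GAPDH and POLR2A, with bidirectional fitting against DMSO.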
# [4] = read-out: Cytochrome P450 (CYP24A1), CYP24A1 (gene 1591); assay: LTEA_HepaRG_CYP24A1: Life Technologies and Expression Analysis (LTEA) Assay for Cytochrome P450 (CYP24A1) using HepaRG (AID 2283478)
# How it was run: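 Differentiated HepaRG cells, pre-cultured 48 h, were exposed in duplicate for 48 h in serum-free induction medium to 8 half-log concentrations (top 100 uM, 0.5% DMSO). CYP24A1 mRNA was quantified by TaqMan qRT-PCR, normalized to ACTB/GAPDH/POLR2A, fitted bidirectionally versus DMSO.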
# [5] = read-out: Cytochrome P450 (CYP1A2), CYP1A2 (gene 1544); assay: LTEA_HepaRG_CYP1A2: Life Technologies and Expression Analysis (LTEA) Assay for Cytochrome P450 (CYP1A2) using HepaRG (AID 2283479)
# How it was run: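 Differentiated human HepaRG cells in serum-free induction medium were exposed in duplicate for 48 h to 8-point half-log concentrations up to 100 uM in 0.5% DMSO. CYP1A2 mRNA measured by qRT-PCR, normalized to ACTB, GAPDH, POLR2A; bidirectional fit vs DMSO.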
# [6] = read-out: cysteine-aspartic acid protease (CASP8), CASP8 (gene 841); assay: LTEA_HepaRG_CASP8: Life Technologies and Expression Analysis (LTEA) Assay for cysteine-aspartic acid protease (CASP8) using HepaRG (AID 2283480)
# How it was run: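 CASP8 transcript measured by TaqMan qRT-PCR with ACTB/GAPDH/POLR2A normalization, after 48 h chemical exposure of HepaRG cells in serum-free induction medium. Eight concentrations, top 100 uM, half-log steps, 0.5% DMSO vehicle; fits in both directions versus DMSO.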
# [7] = read-out: Cytochrome P450 (CYP2B6), CYP2B6 (gene 1555); assay: LTEA_HepaRG_CYP2B6: Life Technologies and Expression Analysis (LTEA) Assay for Cytochrome P450 (CYP2B6) using HepaRG (AID 2283481)
# How it was run: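 Differentiated HepaRG cells, serum-free induction medium, exposed 48 h in duplicate to 8-point half-log concentrations from 100 uM in 0.5% DMSO. CYP2B6 mRNA by qRT-PCR, normalized to ACTB, GAPDH, POLR2A; bidirectional fit versus DMSO.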
# CYP2C8 (gene 1558) = assay: LTEA_HepaRG_CYP2C8: Life Technologies and Expression Analysis (LTEA) Assay for CYP2C8 using HepaRG (AID 2283483)
# How it was run: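 CYP2C8 expression measured by TaqMan qRT-PCR and normalized to three housekeeping genes. HepaRG cultures were treated for 48 h with an eight-point half-log series topping at 100 uM, vehicle 0.5% DMSO, duplicates; fitted both directions against DMSO.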
# [8] = read-out: Cytochrome P450 2C19 (Homo sapiens) (UniProt P33261); assay: LTEA_HepaRG_CYP2C19: Life Technologies and Expression Analysis (LTEA) Assay for CYP2C19 using HepaRG (AID 2283482)
# How it was run: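 Differentiated human HepaRG cells were exposed for 48 h in serum-free induction medium to 8 concentrations (top 100 uM, half-log steps, 0.5% DMSO). CYP2C19 mRNA was measured by qRT-PCR, normalized to ACTB/GAPDH/POLR2A, and fitted bidirectionally against DMSO.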
# Apoptosis regulator Bcl-2 (Homo sapiens), sequence (P10415 whole entry, looked up): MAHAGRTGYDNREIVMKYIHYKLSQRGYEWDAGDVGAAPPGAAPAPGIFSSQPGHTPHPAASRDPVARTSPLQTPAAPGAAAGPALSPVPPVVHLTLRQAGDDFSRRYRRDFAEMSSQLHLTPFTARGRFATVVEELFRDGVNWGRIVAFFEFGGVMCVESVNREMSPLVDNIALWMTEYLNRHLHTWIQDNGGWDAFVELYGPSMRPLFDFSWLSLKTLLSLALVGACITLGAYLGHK
# Cytochrome P450 2C19 (Homo sapiens), sequence (P33261 whole entry, looked up): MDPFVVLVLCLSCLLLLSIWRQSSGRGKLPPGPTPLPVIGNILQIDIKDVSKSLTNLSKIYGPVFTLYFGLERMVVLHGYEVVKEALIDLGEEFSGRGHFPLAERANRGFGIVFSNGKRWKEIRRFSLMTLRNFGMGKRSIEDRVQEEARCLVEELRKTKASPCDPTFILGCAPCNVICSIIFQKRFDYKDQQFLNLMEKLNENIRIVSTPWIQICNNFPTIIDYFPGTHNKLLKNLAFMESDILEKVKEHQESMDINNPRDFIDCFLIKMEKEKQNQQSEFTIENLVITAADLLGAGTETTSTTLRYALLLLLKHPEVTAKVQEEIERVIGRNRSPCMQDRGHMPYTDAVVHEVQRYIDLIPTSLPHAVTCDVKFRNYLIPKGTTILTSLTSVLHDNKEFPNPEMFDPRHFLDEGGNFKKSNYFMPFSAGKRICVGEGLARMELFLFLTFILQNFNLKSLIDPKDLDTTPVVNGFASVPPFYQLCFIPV
smiles,measurement,setting,value
Nc1ccc(Nc2ccccc2)cc1,outcome,[1],inactive
same,outcome,[2],inactive
same,outcome,[3],inactive
same,outcome,Caspase-3 (Homo sapiens),inactive
same,outcome,[4],inactive
same,AC50,[5],4.54 µM (active)
same,outcome,[6],inactive
same,AC50,[7],33.7 µM (active)
same,outcome,CYP2C8 (gene 1558),inactive
CC(C)CCCCCCCOC(=O)CCCCC(=O)OCCCCCCCC(C)C,outcome,[1],inactive
same,outcome,[2],inactive
same,outcome,[3],inactive
same,outcome,Caspase-3 (Homo sapiens),inactive
same,outcome,[4],inactive
same,outcome,[5],inactive
same,outcome,[6],inactive
same,outcome,[7],inactive
same,outcome,CYP2C8 (gene 1558),inactive
O=C(OC[C@H]1O[C@@H](OC(=O)c2cc(O)c(O)c(OC(=O)c3cc(O)c(O)c(O)c3)c2)[C@H](OC(=O)c2cc(O)c(O)c(OC(=O)c3cc(O)c(O)c(O)c3)c2)[C@@H](OC(=O)c2cc(O)c(O)c(OC(=O)c3cc(O)c(O)c(O)c3)c2)[C@@H]1OC(=O)c1cc(O)c(O)c(OC(=O)c2cc(O)c(O)c(O)c2)c1)c1cc(O)c(O)c(OC(=O)c2cc(O)c(O)c(O)c2)c1,AC50,[1],6.96 µM (active)
same,AC50,[2],28.4 µM (active)
same,AC50,[3],7.63 µM (active)
same,outcome,Caspase-3 (Homo sapiens),inactive
same,outcome,[4],inactive
same,outcome,[5],inactive
same,AC50,[6],9.48 µM (active)
same,AC50,[7],10.2 µM (active)
same,AC50,CYP2C8 (gene 1558),15.2 µM (active)
C=CCCCCCCCCC(=O)O,outcome,[1],inactive
same,outcome,[2],inactive
same,outcome,[3],inactive
same,outcome,Caspase-3 (Homo sapiens),inactive
same,outcome,[4],inactive
same,AC50,[5],50 µM (active)
same,outcome,[6],inactive
same,outcome,[7],inactive
same,outcome,CYP2C8 (gene 1558),inactive
Oc1ccc2c(c1)-c1ccccc1C2,outcome,[1],inactive
same,outcome,[2],inactive
same,outcome,[3],inactive
same,outcome,Caspase-3 (Homo sapiens),inactive
same,outcome,[4],inactive
same,AC50,[5],21.4 µM (active)
same,outcome,[6],inactive
same,AC50,[7],50 µM (active)
same,outcome,[8],inactive
same,outcome,CYP2C8 (gene 1558),inactive
CCOCCO,outcome,[1],inactive
same,outcome,[2],inactive
same,outcome,[3],inactive
same,outcome,Caspase-3 (Homo sapiens),inactive
same,outcome,[4],inactive
same,outcome,[5],inactive
same,outcome,[6],inactive
same,outcome,[7],inactive
same,outcome,CYP2C8 (gene 1558),inactive
CC1=CC(=O)CC(C)(C)C1,outcome,[1],inactive
same,outcome,[2],inactive
same,outcome,[3],inactive
same,outcome,Caspase-3 (Homo sapiens),inactive
same,outcome,[4],inactive
same,outcome,[5],inactive
same,outcome,[6],inactive
same,outcome,[7],inactive
same,outcome,CYP2C8 (gene 1558),inactive
CC1(C)C(=O)N(Br)C(=O)N1Br,outcome,[1],inactive
same,outcome,[2],inactive
same,outcome,[3],inactive
same,outcome,Caspase-3 (Homo sapiens),inactive
same,outcome,[4],inactive
same,AC50,[5],37.5 µM (active)
same,outcome,[6],inactive
same,AC50,[7],7.06 µM (active)
same,outcome,[8],inactive
same,outcome,CYP2C8 (gene 1558),inactive
CCNc1ccccc1,outcome,[1],inactive
same,outcome,[2],inactive
same,outcome,[3],inactive
same,outcome,Caspase-3 (Homo sapiens),inactive
same,outcome,[4],inactive
same,AC50,[5],16.5 µM (active)
same,outcome,[6],inactive
same,AC50,[7],28.3 µM (active)
same,outcome,CYP2C8 (gene 1558),inactive
Fc1ccccc1[C@@H](F)COC1CCC(Nc2ncnc3[nH]ncc23)CC1 (some centres not stated),AC50,[1],50 µM (active)
same,AC50,[2],30.7 µM (active)
same,outcome,[3],inactive
same,AC50,Caspase-3 (Homo sapiens),24.9 µM (active)
same,outcome,[4],inactive
same,AC50,[5],29.1 µM (active)
same,outcome,[6],inactive
same,AC50,[7],30.9 µM (active)
same,AC50,[8],67.9 µM (active)
same,outcome,CYP2C8 (gene 1558),inactive
CC(C)=CCCC(C)=CC=O,outcome,[1],inactive
same,outcome,[2],inactive
same,outcome,[3],inactive
same,outcome,Caspase-3 (Homo sapiens),inactive
same,outcome,[4],inactive
same,outcome,[5],inactive
same,outcome,[6],inactive
same,AC50,[7],50 µM (active)
same,outcome,CYP2C8 (gene 1558),inactive
